# In PubChem BioAssay (NCI):
# About 79,000 compounds went through this panel and 15% of them were active in at least one assay; those are over-represented in the sample as a whole. Values without a mark were called inactive. Activity calls are given as the source filed them. Rule as the data show it: active = growth inhibition above about 70%; inactive = the rest.
# Experiments:
# [1] = NCI Yeast Anticancer Drug Screen. Data for the rad50 strain (AID 155);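 also: 0% = growth of vehicle-only cultures of the same strain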; settings: S. cerevisiae rad50 strain growth inhibition, stronger effect = higher value
# In short: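 Growth of the mutant yeast was measured after compound exposure and referenced to vehicle-treated cultures.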
# [2] = NCI Yeast Anticancer Drug Screen. Data for the mec2-1 strain (AID 157); settings: S. cerevisiae mec2-1 strain, stronger effect = higher value
# In short: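 Strain: mec2-1 (DNA repair/cell cycle alteration). Compound exposure, then growth measured; inhibition expressed relative to vehicle.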
# [3] = NCI Yeast Anticancer Drug Screen. Data for the sgs1 mgt1 strain (AID 161);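 also: 0% = growth of cultures given vehicle only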; settings: S. cerevisiae sgs1 mgt1 strain, stronger effect = higher value
# In short: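 Genetically altered yeast, compound exposure, growth inhibition relative to vehicle.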
# [4] = NCI Yeast Anticancer Drug Screen. Data for the cln2 rad14 strain (AID 165);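 also: 0% = growth equal to vehicle treated cultures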; settings: S. cerevisiae cln2 rad14 strain, stronger effect = higher value
# In short: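 Compounds are applied to the cln2 rad14 yeast strain, and growth is then compared with that of vehicle-treated cultures to give inhibition.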
# [5] = NCI Yeast Anticancer Drug Screen. Data for the bub3 strain (AID 167); settings: S. cerevisiae bub3 mutant strain, stronger effect = higher value
# In short: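 Whole-cell yeast assay. The mutant strain was incubated with compounds, and growth inhibition was determined by comparison with vehicle-treated cells.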
# [6] = NCI Yeast Anticancer Drug Screen. Data for the mlh1 rad18 strain (AID 175); settings: S. cerevisiae mlh1 rad18 strain growth inhibition, stronger effect = higher value
# In short: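 Read-out is yeast growth inhibition, calculated against vehicle-only controls. The compound was applied to a strain engineered with DNA damage repair alterations.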
# [7] = at 5.0 µM (retest, dose inferred, filed as 0.5)
# [8] = at 50.0 µM (retest, dose inferred, filed as 5.0)
Structure (SMILES),"growth inhibition [1, 7]","growth inhibition [1, 8]",growth inhibition ([1]; at 50.0 µM),"growth inhibition [2, 7]","growth inhibition [2, 8]",growth inhibition ([2]; at 50.0 µM),"growth inhibition [3, 7]","growth inhibition [3, 8]",growth inhibition ([3]; at 50.0 µM),"growth inhibition [4, 7]","growth inhibition [4, 8]",growth inhibition ([4]; at 50.0 µM),"growth inhibition [5, 7]","growth inhibition [5, 8]",growth inhibition ([5]; at 50.0 µM),"growth inhibition [6, 7]","growth inhibition [6, 8]",growth inhibition ([6]; at 50.0 µM)
COc1ccccc1C1c2cc3c(cc2OC(C)(O)C1C)OCO3 (centres undefined),-5%,60%,85% (active),-4%,49%,58.4%,1%,61%,86.3% (active),-3%,53%,74.2% (active),0%,49%,66.8%,0%,75% (active),85.5% (active)
CCOC(=O)/C(=C\c1ccc(Br)cc1)C(C)=O,28%,98% (active),92.5% (active),29%,99% (active),94.2% (active),48%,98% (active),93.5% (active),34%,98% (active),92.5% (active),71% (active),99% (active),92.3% (active),70% (active),99% (active),91.7% (active)
COC(=O)c1ccccc1C(=O)c1cc(OC)c2c(c1OC)CCCC2,-2%,59%,90.8% (active),0%,64%,94.5% (active),5%,63%,75.5% (active),-69%,23%,47.6%,3%,-45%,77% (active),3%,24%,82.9% (active)
Cc1cc(N=NC(N)=S)c2ccccc2c1O,4%,22%,76.2% (active),-3%,1%,24.9%,-5%,16%,6.7%,-2%,-23%,-22.1%,2%,15%,37.2%,-40%,-1%,53.8%
NNC(=O)C(=O)N/N=C(/CCC(=O)NCCc1ccccc1)CC(=O)c1ccccc1,1%,3%,28.5%,1%,2%,3.05%,-2%,4%,9.1%,-3%,1%,6.15%,0%,0%,-3.3%,-2%,-3%,22.6%
Clc1ccc2nc(CCSCCc3nc4ccc(Cl)cc4[nH]3)[nH]c2c1,5%,97% (active),87.8% (active),7%,98% (active),98.7% (active),7%,97% (active),82% (active),-15%,99% (active),59.9%,-10%,98% (active),94.8% (active),0%,98% (active),97.9% (active)
COc1ccc(C2Cc3cc(OC)ccc3C2=O)cc1 (centres undefined),13%,94% (active),45.5%,9%,98% (active),29.4%,17%,95% (active),56.5%,19%,95% (active),23.6%,32%,97% (active),96% (active),10%,97% (active),57.4%
Cc1ccc(NNC(=O)C(O)C(O)C(O)C(O)CO)cc1 (centres undefined),98% (active),98% (active),-2.2%,99% (active),99% (active),2.6%,99% (active),99% (active),7.85%,99% (active),99% (active),41.8%,98% (active),99% (active),8.25%,99% (active),99% (active),1.2%
Cc1cc(/C=N/Nc2ccc3cccc(O)c3n2)c(O)c2ncccc12,40%,98% (active),99.1% (active),41%,98% (active),99% (active),51%,99% (active),99.1% (active),21%,99% (active),98.7% (active),17%,99% (active),99.2% (active),58%,98% (active),97% (active)
CCC(=O)c1cc2ccccc2c2ccccc12,4%,44%,66.3%,0%,20%,39%,0%,40%,37.3%,-3%,0%,9.9%,5%,74% (active),75.8% (active),-2%,61%,41.5%
Sc1ccccc1C1N(Cc2ccc(Cl)cc2)CCCN1Cc1ccc(Cl)cc1,98% (active),42%,79.2% (active),100% (active),69%,55.6%,99% (active),84% (active),86.8% (active),99% (active),39%,64%,99% (active),63%,81.8% (active),99% (active),73% (active),79.6% (active)
O=C(OCCN=c1c2ccccc2ccc2ccccc12)c1ccccc1,0%,97% (active),42%,-14%,94% (active),31.4%,-43%,83% (active),65.3%,22%,36%,29.8%,2%,98% (active),71% (active),-19%,98% (active),15.7%
CSCCC(NC(=O)C(CCSC)NS(=O)(=O)Cc1ccccc1)C(=O)O (centres undefined),-6%,-4%,98.9% (active),-4%,-3%,99.6% (active),-6%,-6%,48.5%,-2%,-12%,98.7% (active),-4%,-3%,99.2% (active),-4%,-5%,99.2% (active)
